Where “and” joins values, the source holds several entries; their conditions need not be identical. Equal values may be shown once. Inconclusive results are not listed. The source holds several records for some structures; these can differ, active in one and inactive in another. Calls of active or inactive are those of the source. Unless noted, calls come from the whole dose curve; as a rule, active = well fitted curve in the direction sought with a large enough effect; inconclusive = small, poorly fitted or top-dose-only effect, or another doubt; inactive = no such curve, though single readings can be large; an effect the other way counts as inactive or inconclusive.
Tests used:
[1] = S16 Schwann cell viability assay (CellTiter-Glo assay) (AID 624031);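 note: cellular ATP luminescence as a viability measure; nearly all actives have a fitted effect of over 70% in size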
Outline: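 Untransfected S16 rat Schwann cells; compound 24 h, 37 °C/5% CO2; CellTiter-Glo ATP luminescence. % activity vs no-cell wells and DMSO controls (0%); concentration-effect curves classed by r2, response magnitude, activity.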

[2] = S16 Schwann cell PMP22 intronic element beta-lactamase assay (AID 624044; calls by dose curve; note: nearly all actives have a fitted effect of over 15% in size; note: potency is the fitted concentration of half-maximal effect); conditions: S16 rat Schwann cells, PMP22 element beta-lactamase FRET, 24 h; ratio activity, negative = inhibition: at 38.3 µM (top of the series)
Outline: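 Beta-lactamase reporter under a PMP22 intronic regulatory element in stable S16 rat Schwann cells; 24 h compound exposure. 460 nm blue signal normalized between DMSO (0%) and potassium clavulanate, with 535 nm FRET tracking viability; curves classed by r2 and response.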

[3] = system: 7G8; test: qHTS profiling for inhibitors of Plasmodium falciparum proliferation (AID 504749); note: nearly all actives have a fitted effect of over 60% in size; note: potency is the fitted concentration of half-maximal effect; conditions: P. falciparum in erythrocytes, SYBR Green DNA, 72 h; series mostly up to 28.7 µM
Outline: (§1)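 Quantitative HTS: compounds pinned into medium, infected erythrocytes added (0.3% parasitemia, 2.5% hematocrit), 72 h culture at 37 C under 5% CO2. Saponin/Triton lysis with SYBR Green I, overnight RT, then fluorescence read.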

[4] = system: CP201; test: as above; conditions: P. falciparum in erythrocytes, SYBR Green DNA, 72 h; series mostly up to 28.7 µM
Outline: as §1

[5] = system: CP203; test: as above; conditions: P. falciparum in erythrocytes, SYBR Green DNA, 72 h; series mostly up to 28.7 µM
Outline: as §1

[6] = system: CP215; test: as above; conditions: P. falciparum in erythrocytes, SYBR Green DNA, 72 h; series mostly up to 28.7 µM
Outline: as §1

[7] = system: CP247; test: as above; conditions: P. falciparum in erythrocytes, SYBR Green DNA, 72 h; series mostly up to 28.7 µM
Outline: as §1

[8] = system: CP266; test: as above; conditions: P. falciparum in erythrocytes, SYBR Green DNA, 72 h; series mostly up to 28.7 µM
Outline: as §1

[9] = system: CP268; test: as above; conditions: P. falciparum in erythrocytes, SYBR Green DNA, 72 h; series mostly up to 28.7 µM
Outline: as §1

[10] = system: CP291; test: as above; conditions: P. falciparum in erythrocytes, SYBR Green DNA, 72 h; series mostly up to 28.7 µM
Outline: as §1

[11] = system: CP297; test: as above; conditions: P. falciparum in erythrocytes, SYBR Green DNA, 72 h; series mostly up to 28.7 µM
Outline: as §1

[12] = system: CP305; test: as above; conditions: P. falciparum in erythrocytes, SYBR Green DNA, 72 h; series mostly up to 28.7 µM
Outline: as §1

[13] = system: CP325; test: as above; conditions: P. falciparum in erythrocytes, SYBR Green DNA, 72 h; series mostly up to 28.7 µM
Outline: as §1

[14] = system: CP335; test: as above; conditions: P. falciparum in erythrocytes, SYBR Green DNA, 72 h; series mostly up to 28.7 µM
Outline: as §1

[15] = system: DIV17; test: as above; conditions: P. falciparum in erythrocytes, SYBR Green DNA, 72 h; series mostly up to 28.7 µM
Outline: as §1

[16] = system: GB4; test: as above; conditions: P. falciparum in erythrocytes, SYBR Green DNA, 72 h; series mostly up to 28.7 µM
Outline: as §1

[17] = system: ICS; test: as above; conditions: P. falciparum in erythrocytes, SYBR Green DNA, 72 h; series mostly up to 28.7 µM
Outline: as §1

[18] = system: P93_24; test: as above; conditions: P. falciparum in erythrocytes, SYBR Green DNA, 72 h; series mostly up to 28.7 µM
Outline: as §1

[19] = system: PAD; test: as above; conditions: P. falciparum in erythrocytes, SYBR Green DNA, 72 h; series mostly up to 28.7 µM
Outline: as §1

[20] = system: PC26; test: as above; conditions: P. falciparum in erythrocytes, SYBR Green DNA, 72 h; series mostly up to 28.7 µM
Outline: as §1

Measured: Potency

CCC(C(=O)C(C)C(O)C(C)CCc1ccc(C)c(O)c1C(=O)O)C1OC(CC)(C2CC[C@@](O)(CC)C(C)O2)CC1C (stereo partly drawn)
active: [2] 6.3 µM | [3] 0.501 µM | [4] 1.07 µM | [5] 0.849 µM | [6] 849 nM | [7] 0.794 µM | [8] 1.35 µM | [9] 0.849 µM | [10] 0.478 µM | [11] 0.601 µM | [12] 0.675 µM | [13] 0.953 µM | [14] 0.426 µM | [15] 0.849 µM | [16] 757 nM | [17] 0.631 µM | [18] 0.794 µM | [19] 1.26 µM | [20] 0.849 µM
inactive: [1]

NC(CSSCC(N)C(=O)O)C(=O)O (stereo not drawn)
inactive: all assays above

CNC1=CN(O)C(c2ccccc2)=c2cc(Cl)ccc2=N1
4.26 µM (active) and inactive: [4]
inactive: [1] | [2] | [3]
active: [5] 4.26 µM | [6] 4.26 µM and 10.7 µM | [8] 4.78 µM | [9] 4.26 µM | [10] 3.38 µM | [11] 4.26 µM | [12] 1.69 µM | [14] 3.79 µM | [15] 2.13 µM | [16] 953 nM and 15.1 µM | [17] 3.98 µM | [20] 4.26 µM

Cc1cc2nc3c(=O)[nH]c(=O)nc-3n(CC(O)C(O)C(O)COP(=O)(O)O)c2cc1C (stereo not drawn)
not listed: [7]
inactive: all other assays above

C[C@@H]1CCN(C(=O)[C@H](CCCNC(=N)N)NS(=O)(=O)c2cccc3c2NC[C@H](C)C3)[C@@H](C(=O)O)C1
not listed: [5]
inactive: all other assays above

CC(=O)N1CC(O)CC1C(=O)O (stereo not drawn)
inactive: all assays above

CC1(C)CC1C(=O)N/C(=C/CCCCSCC(N)C(=O)O)C(=O)O (stereo not drawn)
not listed: [2]
inactive: all other assays above

Nc1ncn(C2C[C@H](O)[C@@H](CO)O2)c(=O)n1 (stereo partly drawn)
not listed: [2] | [6] | [8] | [11]
inactive: all other assays above

CC(CN1CC(=O)NC(=O)C1)N1CC(=O)NC(=O)C1 (stereo not drawn)
not listed: [6]
inactive: all other assays above

COc1ccc(S(=O)(=O)N2c3ccc(Cl)cc3[C@](O)(c3ccccc3Cl)[C@@H]2C(=O)N2CCC[C@H]2C(N)=O)cc1OC
active: [3] 11.2 µM | [17] 10 µM
not listed: [14] | [15] | [18] | [19] | [20]
inactive: all other assays above

O=C(O)C(O)c1ccccc1 (stereo not drawn)
inactive: all assays above

Source: PubChem BioAssay (NCATS)
